An excerpt weighted towards active compounds, which were near 3.2% of everything screened.
Sm TGR inh: blocks Schistosoma mansoni thioredoxin glutathione reductase; Q962Y6; hit rate 3% among 360,000; Potency, µM (doses to about 114 µM), actives largely listed as inhibitors; purified TGR, DTNB reduction, TNB absorbance 405 nm; further: nearly all actives have a fitted effect of over 60% in size
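First, TGR (20 nM dispensed) and NADPH were mixed with compound. Second, a 15 min room-temperature incubation followed. Third, further NADPH and then DTNB were added to start the reaction. Finally, TNB absorbance was monitored kinetically.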
RE007 growth inh: less growth of the S. pombe RE007 Vpr strain. S. pombe RE007 Vpr strain, BacTiter-Glo ATP luminescence, 24 h. Potency, µM (highest dose often 92.2 µM), usual class: inhibitors. hit rate 0.21% among 360,000; active means well fitted falling curve with a large enough effect; inconclusive means small, poorly fitted or top-dose-only effect; inactive means no such curve, though single readings can be large or run the other way; further: nearly all actives have a fitted effect of over 50% in size
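Fission yeast strain RE007, carrying one chromosomally integrated HIV-1 vpr copy, was seeded at OD 0.01 in PMG+AL medium with 23 nL pinned compound. After 24 h at 30 °C and 99% humidity, viability was read by BacTiter-Glo luminescence.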
TbPYK inhibitor: inhibitors of Trypanosoma brucei pyruvate kinase. TbPYK enzyme, Kinase-Glo Plus ATP luminescence, 45 min. hit rate 0.12% among 410,000. AID 624173. Potency, µM (highest dose often 76.8 µM), actives largely listed as inhibitors; further: nearly all actives have a fitted effect of over 50% in size
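Luminescence from Kinase-Glo Plus, added after a 45-minute room-temperature reaction, served as the end-point read-out. The enzyme and substrate were preincubated with compound before ADP (130 uM final) initiated turnover. Concentration-effect curves came from normalized qHTS data.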
AMA1 RON2 block: disrupts binding of P. falciparum AMA1 to RON2; AlphaScreen AMA1-biotinylated RON2 peptide binding; Potency, µM (doses to about 58.2 µM), usual class: inhibitors; hit rate 0.2% among 360,000; AID 720542; further: nearly all actives have a fitted effect of over 45% in size
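AMA1 (3D7) with his tag at 25 nM final met compounds first, then biotinylated RON2 peptide at 25 nM; detection used donor plus acceptor beads, 10 µg/mL apiece, read by AlphaScreen after 30 min at room temperature.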
LmPK inh: blocks Leishmania mexicana pyruvate kinase activity; purified LmPK, Kinase-Glo ATP luminescence, 1 h; Potency, µM (series often up to 57.5 µM), most hits filed as inhibitors; hit rate 0.37% among 290,000
Target sequence (Q27686 whole entry, looked up): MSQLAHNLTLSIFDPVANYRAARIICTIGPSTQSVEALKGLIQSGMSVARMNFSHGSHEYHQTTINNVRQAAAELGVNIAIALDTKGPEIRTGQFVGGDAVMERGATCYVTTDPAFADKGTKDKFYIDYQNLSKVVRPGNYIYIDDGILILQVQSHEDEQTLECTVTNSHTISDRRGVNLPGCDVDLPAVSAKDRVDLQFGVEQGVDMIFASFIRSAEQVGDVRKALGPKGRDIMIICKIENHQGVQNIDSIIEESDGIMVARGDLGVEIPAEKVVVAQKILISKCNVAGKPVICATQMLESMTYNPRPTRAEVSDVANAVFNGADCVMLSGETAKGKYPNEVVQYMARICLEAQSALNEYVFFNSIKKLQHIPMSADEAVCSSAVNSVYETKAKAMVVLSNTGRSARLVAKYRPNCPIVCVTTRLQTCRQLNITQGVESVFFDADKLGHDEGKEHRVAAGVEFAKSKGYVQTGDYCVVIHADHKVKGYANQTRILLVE
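Purified LmPK (0.1 nM) converted ADP (0.1 mM) to ATP with PEP (0.5 mM) in imidazole buffer pH 7.2 with KCl and MgCl2, 1 h at room temperature. ATP was read by Kinase-Glo luminescence; data normalized to uninhibited and no-enzyme controls.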
A number is an active result; n = inactive; u = inconclusive; x = no result given; ! = a repeat was not active; [ ] = another dose, or the depositor's remark. Unless noted, the call rests on the fitted dose curve; in most records, active means well fitted curve in the direction sought with a large enough effect; inconclusive means small, poorly fitted or top-dose-only effect, or another doubt; inactive means no such curve, though single readings can be large; an effect the other way counts as inactive or inconclusive.

SMILES | Sm TGR inh | RE007 growth inh | TbPYK inhibitor | AMA1 RON2 block | LmPK inh
O=C(N/N=C/c1ccc(N2CCOCC2)o1)c1cccc([N+](=O)[O-])c1 | 11µM | n | 13µM | n | n
CCN(c1ccccc1)S(=O)(=O)c1ccc(Cl)c(NC(=O)COC(=O)c2ccc(O)cc2)c1 | n | n | n | n | n
CN(Cc1ccccc1)Cc1c(O)ccc2ccccc12 | 0.89µM | n | n | u | n
C=CCn1c(SCC(=O)NC2CC2)nc2ccccc2c1=O | n | n | n | n | x
CCc1cc(-c2n[nH]c(=S)n2CC)cs1 | n | n | 10µM | n | n
CCOC(=O)CS(=O)(=O)c1nc(-c2ccccc2)cc(C(F)(F)F)n1 | u | u | n | n | n
N#C/C(=C\c1ccc(N2CCOCC2)cc1)c1ccccc1 | n | n | n | u | n
O=C(Cn1cnnn1)N[C@@H]1C(=O)N2C(C(=O)O)=C(CSc3nncs3)CS[C@H]12 | x | x | n | x | x
NS(=O)(=O)c1ccc(CCNC(=O)Cn2c(-c3cccs3)cc3ccccc32)cc1 | n | x | n | x | x
BrC(=C\c1ccccc1)/C=N/Nc1nc2ccccc2[nH]1 | 20µM | n | n | n | n
Cc1cccc(N2C(=O)NC(=O)/C(=C\c3cnc(-c4ccccc4)nc3)C2=O)c1 | 5µM | n | n | n | n
COc1cc(CC(C)N)c(OC)cc1C (centres undefined) | x | x | n | x | x
Cc1ccnc(NC(=O)c2cc3ccccc3o2)c1 | n | n | n | n | x
O=C1CSC(=Nc2ccc(O)cc2)N1 | n | n | n | n | n
Cc1nnc(SCC2=C(C(=O)O)N3C(=O)C(NC(=O)c4cccc(F)c4F)C3SC2)s1 (centres undefined) | 10µM | n | n | n | n
Cc1cc(NC(=O)CSc2nc(-c3cccs3)cc(C(F)(F)F)n2)no1 | n | n | n | n | n
Nc1ccc(Oc2cccc(Oc3ccc(N)cc3)c2)cc1 | n | n | n | 31.6µM | n
Cc1ccccc1NCc1ccc(O)c2ncccc12 | n | n | n | n | n
CCC(=O)Nc1ccc(CC)cc1-c1nc2ccccc2n(CC(=O)Nc2cccc(OC)c2)c1=O | n | x | n | x | x
O=C(NCCc1ccccc1)C(=O)Nc1nccs1 | n | n | n | n | n
O=C(O)/C=C/C(=O)Nc1ccc(Cl)cc1C(=O)c1ccccc1 | 22µM | n | n | n | n
O=C(/C=C/c1ccco1)N1CCN(C/C=C/c2ccccc2)CC1 | 40µM | n | n | n | n
Cc1ccc(Nc2sc(C(=O)c3ccccc3)c(N)c2C(=O)NC(C)C)cc1 | 32µM | x | n | x | x
O=C(O)c1ccc(O)cc1O | n | n | n | n | x
Cc1ccc2oc(C(=O)Nc3c(C(=O)Nc4ccccc4)oc4ccccc34)cc(=O)c2c1 | n | x | n | x | x
SMILES | Sm TGR inh | RE007 growth inh | TbPYK inhibitor | AMA1 RON2 block | LmPK inh
COc1cccc(-n2cc(C(=O)Nc3cc(OC)c(OC)c(OC)c3)c3ccccc3c2=O)c1 | n | x | n | x | x
c1coc(CNc2nc3nonc3nc2NCc2ccco2)c1 | 50µM | n | n | n | n
Cc1noc(C)c1S(=O)(=O)N1CCC(C(=O)N2CCN(c3ccc(F)cc3)CC2)CC1 | n | n | n | n | n
Cc1ccc(-c2nn3c(=O)cc(CN4CCN(C(=O)/C=C/c5ccccc5)CC4)nc3s2)cc1 | n | x | n | x | x
CCc1ccn2cc(-c3ccc4c(c3)OCO4)nc2c1 | n | u | u | n | 14µM
CN(Cc1cnn(C)c1)C(=O)CC1C(=O)NCCN1Cc1cccc(Oc2ccccc2)c1 (centres undefined) | 40µM | n | n | n | n
CC(C)CC(=O)Nc1c2c(nn1-c1ccc(F)cc1)CS(=O)C2 (centres undefined) | n | n | n | n | n
CC(C)NS(=O)(=O)c1ccc(CCC(=O)NCc2ccco2)cc1 | 45µM | n | n | n | n
Cc1ccc(-n2nc3c(c2NC(=O)CC(C)C)CS(=O)C3)cc1 (centres undefined) | 50µM | n | n | n | n
COc1ccc(Br)cc1CNC(=O)Cn1nc(C)n2c(cc3cc(F)ccc32)c1=O | n | x | n | x | x
COc1ccccc1N1CCN(C2CC(=O)N(c3ccc(F)cc3)C2=O)CC1 (centres undefined) | u | n | n | n | n
Cc1cc(C)cc(NC(=O)c2ccc([N+](=O)[O-])o2)c1 | 35µM | u | n | n | n
N#CCCn1c(SCC(=O)NCc2ccco2)nc2ccccc21 | 40µM | n | n | n | n
O=C1NC(=S)NC(=O)C1=Cc1ccc2c(c1)CCN2CCCCl | 14µM | n | u | n | n
COc1nc2ccccc2nc1N1CCN(C)CC1 | n | n | n | n | n
CCOc1ccc(-c2ccc(SC)nn2)cc1 | n | u | u | n | 5µM
Cc1ccc(C)c(-c2nnc(NC(=O)c3ccc([N+](=O)[O-])o3)o2)c1 | 35µM | n | n | n | x
CC1=C(c2ccc(C)c(C)c2)S(=O)(=O)N=C1N1CCC(C(=O)N2CCC(C)CC2)CC1 | n | x | n | x | x
Oc1ccc(CNc2ccccc2)c2cccnc12 | 0.25µM | n | n | n | n
COc1ccc(OCCC(=O)Nc2cc(C)on2)cc1 | 40µM | n | n | n | n
Cc1nc2cccnc2n1C1CCN(C(=O)Nc2ccccc2C(F)(F)F)CC1 | n | x | n | x | x
CC1=CC(=Nc2c(C)n(C)n(-c3ccccc3)c2=O)C=C(C)C1=O | 50µM | x | u | n | u
CCCCCCCCCCCCCCCC(=O)OCC(O)C1OC(=O)C(O)=C1O (centres undefined) | x | x | n | x | x
COC(=O)c1ccccc1NC(=S)NC(=O)COc1ccccc1 | 22µM | n | n | n | n
COc1cccc(/C=C2\CCC(C3CCCC3)C2=O)c1 (centres undefined) | 40µM | n | n | n | n
SMILES | Sm TGR inh | RE007 growth inh | TbPYK inhibitor | AMA1 RON2 block | LmPK inh
CCCN1C(=O)CN(C2CCCCCC2)C(=O)C1c1ccc(OCC)c(OC)c1 (centres undefined) | n | x | n | x | x
O=C(O)/C=C/c1cn(-c2ccccc2)nc1-c1cc2ccccc2oc1=O | n | n | n | n | n
O=C(COc1cc(F)ccc1[N+](=O)[O-])Nc1ccc(N2CCCCC2)cc1 | n | n | n | u | x
O=C(Nc1nc(-c2ccco2)c(-c2ccco2)s1)C1CCC1 | u | n | n | u | n
CCOC(=O)c1c(C)[nH]c(C=Nc2ccccc2)c1O | 32µM | x | x | x | n
Cc1cccc(NC(c2nnc(-c3ccccc3)o2)c2ccc(F)cc2Cl)c1C (centres undefined) | n | x | n | x | x
Cc1ccccc1OCC(=O)N/N=C/c1ccc(N2CCOCC2)o1 | 7.9µM | n | u | n | n
CCCN1CCN(c2ncnc3sc(C(=O)Nc4c(C)cc(C)cc4C)c(C)c23)CC1 | n | x | n | x | x
CCn1c(C)c2c(C)nnc(C)c2c1C | 45µM | n | n | n | n
CCn1nc(/C=C/c2ccccc2)nc2c(=O)n(C)c(=O)nc1-2 | n | 28µM | n | n | n
COc1cccc(/C=C2/CCC(CN(C)C)C2=O)c1 (centres undefined) | x | 8.9µM | n | n | x
